{"source": "PubChem BioAssay (EPA / NIEHS)", "note": "More than one record can exist for a structure, and the calls need not agree. The source made the active and inactive calls. Rule for the calls: active = hit-call score of the fitted dose curve at least 0.9, where 1 is the maximum; inactive = score below 0.9."}
{"test": "APR_HepG2_p53Act_24hr: Apredica 24-hour HepG2 Assay for p53 Activation (AID 2282913)", "conditions": "high-content imaging, actives raise or lower the signal", "experimental": "APR_HepG2_24hr is a cell-based, multiplexed-readout assay that uses HepG2, a human liver cell line, with measurements taken at 24 hours after chemical dosing in a 384-well plate.APR_HepG2_p53Act_24hr is one of 10 assay component(s) measured or calculated from the APR_HepG2_24hr assay. It is designed to make measurements of dna content, a form of viability reporter, as detected with fluorescence intensity signals by HCS Fluorescent Imaging technology.Data from the assay component APR_HepG2_p53Act_24hr was analyzed into 1 assay endpoint. This assay endpoint, APR_HepG2_p53Act_24hr, was analyzed with bidirectional fitting relative to DMSO as the negative control and baseline of activity. Using a type of viability reporter, measures of protein for gain or loss-of-signal activity can be used to understand the signaling at the pathway-level as they relate to the gene TP53. Furthermore, this assay endpoint can be referred to as a primary readout, because this assay has produced multiple assay endpoints where this one serves a signaling function. To generalize the intended target to other relatable targets, this assay endpoint is annotated to the dna binding intended target family, where the subfamily is tumor suppressor.\nCells were treated with dimethyl sulfoxide (DMSO) as a solvent control at a final concentration of 0.5% v/v or with compounds in DMSO with a resulting final DMSO concentration of 0.5% v/v. Compound treatment was done at concentrations of 0.39, 0.78, 1.56, 3.12, 6.24, 12.5, 25, 50, 100, and 200 uM in duplicate on each plate. Cells were treated with compounds for 1, 24, or 72 hr. Carbonyl […] m-chloro-phenylhydrazone (CCCP) and taxol were used as positive controls for mitochondrial function and cytoskeletal stability, respectively; DMSO served as the negative control for this experiment. Cells were fixed by the direct addition of 50 uL formaldehyde in Hank's Balanced Salt Solution (HBSS) to a final concentration of 3.7%. After incubation in the fixation medium for 30 min at room temperature (293-298 K), cells were rinsed twice with HBSS and treated with cell permeabilization buffer (16 uL of 0.5% Triton X-100) for 10 min at room temperature (293-298 K) before labeling. For mitochondrial membrane potential and mitochondrial measurements, pre-fixed cells were incubated with 50 uL of MitoTracker Red CMXRos (Invitrogen) at a concentration of 250 nM for 30 min before fixation. In the remaining cases, post-fixed cells were labeled by incubation with a multiplexed mixture of primary antibodies in HBSS for 60 min at room temperature (293-298 K) to detect immunoreactivity of c-Jun (1:500), phospho-histone H3 (1:100), phospho-histone H2A.x (1:200), p53 (1:400), alpha-tubulin (1:200) and Hoechst 33342 (2 ug/mL). Cells were labeled for multiplexed imaging on two separate plates: a) Hoechst 33342, MitoTracker Red, phospho-histone H3, and alpha-tubulin, and b) Hoechst 33342, phospho-histone H2A.x, and c-Jun. A final rinse with HBSS (50 uL) was performed before analysis. The primary and secondary antibodies for the proteins were phospho-histone H3 (rabbit anti-phospho-histone H3 and FITC-donkey anti-rabbit IgG), phospho-histone H2A.x (mouse anti-phospho-histone H2A.x and FITC-donkey anti-mouse IgG), c-Jun (rabbit anti-phospho-c-Jun and Cy3-donkey anti-rabbit IgG), p53 (sheep anti-p53 and Cy5-donkey anti-sheep IgG), alpha-tubulin (mouse anti-alpha-tubulin and Cy5-donkey anti-mouse IgG). These antibodies are available as the CellCiphr HepG2 assay kit (Millipore).Digital images of each well were captured using a Cellomics ArrayScan VTI (Thermo Scientific Cellomics) (0.8 NA objective, 0.63x optical coupler, and XF-93 filter set) at 20x magnification. The images were acquired using the autofocus feature of the ArrayScan instrument, which entails the following steps. First, the camera focuses on channel 1 (Hoechst 33342), where nuclei are identified. Second, a Z offset of 1 um is used for capturing mitochondria (MitoTracker Red). […]"}
{"smiles": "CN(C)N=O", "outcome": "inactive"}
{"smiles": "NC(=O)O", "AC50": "9.29 µM (active)"}
{"smiles": "C=CC(=O)OCCCCCC(C)C", "outcome": "inactive"}
{"smiles": "O=c1[nH]c(=O)[nH]c(=O)[nH]1", "outcome": "inactive"}
{"smiles": "C[C@]12CCC(=O)C[C@@H]1CC[C@@H]1[C@@H]2CC[C@]2(C)[C@@H](O)CC[C@@H]12", "outcome": "inactive"}
{"smiles": "ClC1(Cl)C2(Cl)C3(Cl)C4(Cl)C(Cl)(Cl)C5(Cl)C3(Cl)C1(Cl)C5(Cl)C24Cl", "note": "(centres undefined)", "outcome": "inactive"}
{"smiles": "CC(C)(OO)c1ccccc1", "AC50": "65.8 µM (active)"}
{"smiles": "CCC(=O)C(CC(C)N(C)C)(c1ccccc1)c1ccccc1", "note": "(centres undefined)", "outcome": "inactive"}
{"smiles": "CC(C)(C)CC(C)(C)c1ccc(O)cc1", "AC50": "35 µM (active)"}
{"smiles": "CCCCCCCCc1ccc(O)cc1", "AC50": "67.3 µM (active)"}
{"smiles": "O=C(O)C(F)(F)C(F)(F)C(F)(F)C(F)(F)C(F)(F)C(F)(F)F", "outcome": "inactive"}
{"smiles": "CC(C)(c1ccccc1)c1ccc(O)c(C(C)(C)c2ccccc2)c1", "AC50": "40.8 µM (active)"}
{"smiles": "COc1cc(-c2ccc(N)c(OC)c2)ccc1N", "outcome": "inactive"}
{"smiles": "CC12CC1(C)C(=O)N(c1cc(Cl)cc(Cl)c1)C2=O", "note": "(centres undefined)", "outcome": "inactive"}
{"smiles": "Cn1sc(Cl)cc1=O", "AC50": "113 µM (active)"}
{"smiles": "CC(C)(C)c1cc(O)ccc1O", "outcome": "inactive"}
{"smiles": "C[C@@H]1C[C@@H]([C@H](O)CC2CC(=O)NC(=O)C2)C(=O)[C@@H](C)C1", "AC50": "21.7 µM (active)"}
{"smiles": "ClCC(Cl)CCl", "outcome": "inactive"}
{"smiles": "CCN1CCC2(CC1)COc1cc3c(cc12)N(C(=O)c1ccc(-c2ccc(-c4nnc(C)o4)cc2C)cc1)CC3", "AC50": "25.8 µM (active)"}
{"smiles": "O=C1C2(Cl)C3(Cl)C4(Cl)C(Cl)(Cl)C5(Cl)C3(Cl)C1(Cl)C5(Cl)C24Cl", "note": "(centres undefined)", "outcome": "inactive"}
{"smiles": "Oc1cccc2cccnc12", "AC50": "25.9 µM (active)"}
{"smiles": "O=C(O)C(Cl)(Cl)Cl", "AC50": "165 µM (active)", "outcome": "inactive"}
{"smiles": "C=C(C)C(=O)[O][Sn]([CH2]CCC)([CH2]CCC)[CH2]CCC", "AC50": "0.294 µM (active)"}
{"smiles": "CCC(C)(C)c1ccc(O)c(C(C)(C)CC)c1", "AC50": "32.1 µM (active)"}
{"smiles": "CC(=O)[O][Hg][c]1ccccc1", "outcome": "inactive"}
{"smiles": "O=C(O)C(F)(F)C(F)(F)C(F)(F)C(F)(F)C(F)(F)C(F)(F)C(F)(F)C(F)(F)C(F)(F)C(F)(F)F", "AC50": "66.9 µM (active)"}
{"smiles": "O=C(Nc1ccc2[nH]ccc2c1)c1cc2cc(F)ccc2n1Cc1cccc(F)c1", "AC50": "34.5 µM (active)"}
{"smiles": "Cc1ccccc1N", "outcome": "inactive"}
